Assay results as given in PubChem BioAssay.
Where “and” joins values, the source holds several entries; their conditions need not be identical. Identical values can stand only once. Calls of active or inactive are those of the source.

Experiments:
[1] = system: PRMT1 (protein arginine N-methyltransferase 1); assay: small molecules binding arginine methyltransferase PRMT1 – biochemical, small-molecule microarray, 635 nm fluorescence, primary screen (AID 1088); settings: higher = more signal;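 also: binding of Prmt1 protein to compounds spotted on small-molecule microarray slides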
[2] = growth effects on S. cerevisiae YJM789 – YJM789 clinical isolate, OD600, 24 h, basal, primary screen (AID 1089); settings: higher = more signal, called active from +8 up or from −8 down;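 also: growth of clinical yeast isolate S. cerevisiae YJM 789 seeded 1000 cells per well; test concentration not given here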
[3] = S. pombe growth modifiers, basal conditions – strain 972, OD600, 24 h, no modulator, primary screen (AID 1090);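 also: basal condition with compound alone and no growth modifier present; test concentration not given here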; settings: S. pombe 972 growth, higher = more signal, called active from +8 up or from −8 down
[4] = budding yeast growth modifiers under rapamycin – strain BY4716, OD600, 96 h, primary screen (AID 1091); also: test concentration not given here; settings: S. cerevisiae BY4716 + rapamycin, higher = more signal, called active from +8 up or from −8 down
[5] = molecular target: Torsin-1A-interacting protein 2 (Homo sapiens) (UniProt Q8NFQ8); assay: small molecules binding lysate-expressed LULL1 – cell lysate, human LULL1 lysate, 635/667 nm fluorescence, primary screen (AID 1092); settings: small-molecule microarray, hLULL1 lysate binding, 635 nm fluorescence; higher = more signal;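 also: probe is lysate of COS7 cells overexpressing human LULL1; score merges per-feature 667 nm fluorescence with signal-to-noise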
[6] = optical density change of DRC41 E. coli – strain DRC41, OD650, 24 h, E. coli filamentation project, primary screen (AID 1093);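 also: MC1000 strain lacking acrAB efflux and sulA so SOS filamentation is blocked; test concentration not given here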; settings: E. coli DRC41 growth, higher = more signal, called active from +8 up or from −8 down
[7] = probe aLefty2 binding to arrayed compounds – biochemical, biotinylated probe, 635/667 nm fluorescence, primary screen (AID 1094); settings: small-molecule microarray, higher = more signal;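 also: score merges spot fluorescence near 667 nm with spot signal-to-noise ratio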
[8] = system: Noggin (protein binding on small-molecule microarray); assay: small molecules binding Noggin protein – biochemical, 635/667 nm fluorescence, primary screen (AID 1095); settings: 635 nm fluorescence, higher = more signal;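 also: score merges 667 nm feature fluorescence with signal to noise over triplicate slides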
[9] = molecular target: Neurogenic locus notch homolog protein 3 (Homo sapiens) (UniProt Q9UM47); assay: small molecules binding NOTCH3 protein – biochemical, 635/667 nm fluorescence, primary screen (AID 1096); settings: small-molecule microarray, 635 nm fluorescence, higher = more signal
[10] = probe aEGFR binding to arrayed compounds – biochemical, biotinylated probe, 635/667 nm fluorescence, primary screen (AID 1097); settings: small-molecule microarray, higher = more signal;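 also: probe is a biotinylated anti-EGFR antibody binding compounds printed on slides; score combines fluorescence near 667 nm and signal to noise of each spot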
[11] = system: Plasmodium falciparum Sir2 (PF13_0152, Sir2A); assay: Plasmodium falciparum Sir2A binding compounds – biochemical, small-molecule microarray, 635 nm fluorescence, primary screen (AID 1098); settings: fluorescence 635 nm, higher = more signal;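 also: score merges spot fluorescence intensity with its signal-to-noise ratio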
[12] = probe aDKK1 binding to arrayed compounds – biochemical, biotinylated probe, 635/667 nm fluorescence, primary screen (AID 1099); settings: small-molecule microarray, higher = more signal;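 also: score merges 667nm spot fluorescence with signal to noise across triplicate slides; reference of the scale not given here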
[13] = probe aCHRDL2 binding to arrayed compounds – biochemical, biotinylated probe, 635/667 nm fluorescence, primary screen (AID 1100); settings: small-molecule microarray, higher = more signal
[14] = change in splice reporter luminescence, either direction, cell-based, HEK293, spliceosome inhibition project, primary screen (AID 1101); settings: HEK293 splicing luciferase reporter, 24 h, higher = more signal, called active from +8 up or from −8 down;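 also: HEK293 cells carrying a splicing-competent luciferase reporter gene; test concentration not given here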
[15] = molecular target: Fibroblast growth factor 10 (Homo sapiens) (UniProt O15520); assay: compounds binding fibroblast growth factor 10 – biochemical, small-molecule microarray, 635 nm fluorescence, primary screen (AID 1102); settings: FGF10 binding, fluorescence 635 nm, higher = more signal
[16] = system: glycogen synthase kinase-3 (GSK3A per assay name; protocol says GSK3B); assay: compounds binding glycogen synthase kinase-3 – biochemical, small-molecule microarray, 635 nm fluorescence, GSK3A, primary screen (AID 1103); settings: fluorescence 635 nm, higher = more signal; also: the record names both GSK3A and GSK3B
[17] = molecular target: Epidermal growth factor receptor (Homo sapiens) (UniProt P00533); assay: compounds binding epidermal growth factor receptor – biochemical, small-molecule microarray, 635 nm fluorescence, primary screen (AID 1104); settings: EGFR binding, higher = more signal;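 also: score merges 667 nm emission intensity with spot signal to noise over triplicate slides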
[18] = molecular target: Follistatin-related protein 3 (Homo sapiens) (UniProt O95633); assay: compounds binding follistatin-related protein 3 – biochemical, small-molecule microarray, 635 nm fluorescence, primary screen (AID 1105); settings: FSTL3 binding, higher = more signal;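 also: score merges emission near 667 nm and signal to noise per printed spot across three slides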
[19] = molecular target: Dickkopf-related protein 1 (Homo sapiens) (UniProt O94907); assay: small molecules binding DKK1 protein – biochemical, small-molecule microarray, 635 nm fluorescence scan, primary screen (AID 1106); settings: higher = more signal;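 also: score merges emission near 667 nm with signal to noise over three replicate slides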
[20] = system: Inhibin beta A chain (activin A); assay: small molecules binding activin A – biochemical, small-molecule microarray, 635 nm fluorescence scan, primary screen (AID 1107); settings: INHBA, higher = more signal;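 also: mouse activin A protein probed at 4.33 µg/mL on printed slides; score merges bound-protein fluorescence near 667 nm with spot signal-to-noise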

Chain of Fibroblast growth factor 10 (Homo sapiens) (O15520 whole entry, looked up): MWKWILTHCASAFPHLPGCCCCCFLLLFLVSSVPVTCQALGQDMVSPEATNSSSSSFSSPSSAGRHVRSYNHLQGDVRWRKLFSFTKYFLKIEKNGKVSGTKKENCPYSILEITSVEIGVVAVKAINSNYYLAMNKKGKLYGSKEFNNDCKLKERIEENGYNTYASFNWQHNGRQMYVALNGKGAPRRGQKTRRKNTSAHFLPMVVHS
Chain of Dickkopf-related protein 1 (Homo sapiens) (O94907 whole entry, looked up): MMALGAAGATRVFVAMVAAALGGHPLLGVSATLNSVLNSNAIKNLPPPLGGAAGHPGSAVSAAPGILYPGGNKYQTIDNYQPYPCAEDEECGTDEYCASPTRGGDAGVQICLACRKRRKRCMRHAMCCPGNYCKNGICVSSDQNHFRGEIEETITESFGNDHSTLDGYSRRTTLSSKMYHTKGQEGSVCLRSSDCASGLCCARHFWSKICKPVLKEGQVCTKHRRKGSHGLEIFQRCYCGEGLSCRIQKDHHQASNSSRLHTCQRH
Chain of Neurogenic locus notch homolog protein 3 (Homo sapiens) (Q9UM47 whole entry, looked up): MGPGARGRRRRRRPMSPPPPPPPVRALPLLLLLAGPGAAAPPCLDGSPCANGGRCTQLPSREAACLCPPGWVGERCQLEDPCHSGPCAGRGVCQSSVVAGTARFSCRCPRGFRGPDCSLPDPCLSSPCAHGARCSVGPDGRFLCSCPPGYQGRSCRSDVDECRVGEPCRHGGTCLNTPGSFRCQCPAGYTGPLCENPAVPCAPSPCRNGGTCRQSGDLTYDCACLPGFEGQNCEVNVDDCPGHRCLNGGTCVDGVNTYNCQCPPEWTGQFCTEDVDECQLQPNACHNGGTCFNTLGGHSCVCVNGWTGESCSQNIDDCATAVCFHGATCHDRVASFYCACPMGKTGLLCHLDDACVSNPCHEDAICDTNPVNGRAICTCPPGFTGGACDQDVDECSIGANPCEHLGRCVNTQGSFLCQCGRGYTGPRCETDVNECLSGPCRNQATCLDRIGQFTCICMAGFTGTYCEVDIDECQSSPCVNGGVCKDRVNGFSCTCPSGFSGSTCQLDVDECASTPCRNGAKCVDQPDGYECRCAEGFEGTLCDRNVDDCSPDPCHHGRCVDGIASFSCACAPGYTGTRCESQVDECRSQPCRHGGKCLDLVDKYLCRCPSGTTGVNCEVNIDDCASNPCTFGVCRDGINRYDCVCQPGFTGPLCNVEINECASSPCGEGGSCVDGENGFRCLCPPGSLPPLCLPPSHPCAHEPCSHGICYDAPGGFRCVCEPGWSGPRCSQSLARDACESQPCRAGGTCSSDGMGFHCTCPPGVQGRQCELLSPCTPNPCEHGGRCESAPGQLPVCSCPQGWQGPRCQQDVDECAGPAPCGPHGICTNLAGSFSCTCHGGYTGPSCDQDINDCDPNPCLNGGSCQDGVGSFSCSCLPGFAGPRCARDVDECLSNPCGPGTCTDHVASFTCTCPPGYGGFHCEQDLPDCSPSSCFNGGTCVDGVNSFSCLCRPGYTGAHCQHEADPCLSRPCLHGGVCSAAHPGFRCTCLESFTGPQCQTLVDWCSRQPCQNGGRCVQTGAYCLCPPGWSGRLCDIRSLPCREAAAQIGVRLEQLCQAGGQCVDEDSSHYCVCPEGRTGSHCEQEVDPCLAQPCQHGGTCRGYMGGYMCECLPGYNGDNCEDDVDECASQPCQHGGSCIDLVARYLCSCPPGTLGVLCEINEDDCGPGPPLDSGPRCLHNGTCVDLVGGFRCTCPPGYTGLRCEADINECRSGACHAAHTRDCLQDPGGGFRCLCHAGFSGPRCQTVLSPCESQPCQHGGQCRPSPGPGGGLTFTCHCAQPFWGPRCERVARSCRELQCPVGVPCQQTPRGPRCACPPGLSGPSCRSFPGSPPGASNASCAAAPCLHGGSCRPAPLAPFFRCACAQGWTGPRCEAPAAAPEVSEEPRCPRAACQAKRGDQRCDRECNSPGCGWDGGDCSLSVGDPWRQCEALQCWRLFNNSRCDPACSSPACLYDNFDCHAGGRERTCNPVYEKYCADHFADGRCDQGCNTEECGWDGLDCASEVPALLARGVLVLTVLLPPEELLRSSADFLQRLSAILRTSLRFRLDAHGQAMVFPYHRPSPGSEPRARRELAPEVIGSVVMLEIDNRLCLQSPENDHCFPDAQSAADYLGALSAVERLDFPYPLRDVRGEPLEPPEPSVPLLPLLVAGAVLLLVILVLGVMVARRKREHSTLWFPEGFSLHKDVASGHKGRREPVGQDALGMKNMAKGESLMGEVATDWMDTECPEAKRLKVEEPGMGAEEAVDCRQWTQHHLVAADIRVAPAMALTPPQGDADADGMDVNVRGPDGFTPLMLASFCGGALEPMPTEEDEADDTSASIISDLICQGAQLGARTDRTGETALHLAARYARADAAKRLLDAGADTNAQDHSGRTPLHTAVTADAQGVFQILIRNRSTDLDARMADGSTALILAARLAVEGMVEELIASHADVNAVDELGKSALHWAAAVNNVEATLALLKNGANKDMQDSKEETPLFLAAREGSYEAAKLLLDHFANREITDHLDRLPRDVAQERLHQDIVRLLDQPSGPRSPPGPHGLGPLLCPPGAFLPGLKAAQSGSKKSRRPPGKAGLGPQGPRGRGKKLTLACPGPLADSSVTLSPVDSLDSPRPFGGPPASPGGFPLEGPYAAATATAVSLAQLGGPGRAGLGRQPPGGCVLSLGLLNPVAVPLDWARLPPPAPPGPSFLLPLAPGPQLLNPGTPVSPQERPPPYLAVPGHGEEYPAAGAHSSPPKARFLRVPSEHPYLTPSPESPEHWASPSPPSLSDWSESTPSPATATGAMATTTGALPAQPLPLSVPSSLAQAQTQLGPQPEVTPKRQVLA
Chain of Follistatin-related protein 3 (Homo sapiens) (O95633 whole entry, looked up): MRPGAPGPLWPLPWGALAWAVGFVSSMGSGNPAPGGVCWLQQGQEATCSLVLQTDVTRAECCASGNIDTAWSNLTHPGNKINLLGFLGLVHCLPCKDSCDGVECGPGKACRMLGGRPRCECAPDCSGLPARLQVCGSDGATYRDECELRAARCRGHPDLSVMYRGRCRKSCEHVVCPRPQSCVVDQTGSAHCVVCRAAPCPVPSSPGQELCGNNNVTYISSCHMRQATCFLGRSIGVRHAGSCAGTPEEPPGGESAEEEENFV
Chain of Epidermal growth factor receptor (Homo sapiens) (P00533 whole entry, looked up): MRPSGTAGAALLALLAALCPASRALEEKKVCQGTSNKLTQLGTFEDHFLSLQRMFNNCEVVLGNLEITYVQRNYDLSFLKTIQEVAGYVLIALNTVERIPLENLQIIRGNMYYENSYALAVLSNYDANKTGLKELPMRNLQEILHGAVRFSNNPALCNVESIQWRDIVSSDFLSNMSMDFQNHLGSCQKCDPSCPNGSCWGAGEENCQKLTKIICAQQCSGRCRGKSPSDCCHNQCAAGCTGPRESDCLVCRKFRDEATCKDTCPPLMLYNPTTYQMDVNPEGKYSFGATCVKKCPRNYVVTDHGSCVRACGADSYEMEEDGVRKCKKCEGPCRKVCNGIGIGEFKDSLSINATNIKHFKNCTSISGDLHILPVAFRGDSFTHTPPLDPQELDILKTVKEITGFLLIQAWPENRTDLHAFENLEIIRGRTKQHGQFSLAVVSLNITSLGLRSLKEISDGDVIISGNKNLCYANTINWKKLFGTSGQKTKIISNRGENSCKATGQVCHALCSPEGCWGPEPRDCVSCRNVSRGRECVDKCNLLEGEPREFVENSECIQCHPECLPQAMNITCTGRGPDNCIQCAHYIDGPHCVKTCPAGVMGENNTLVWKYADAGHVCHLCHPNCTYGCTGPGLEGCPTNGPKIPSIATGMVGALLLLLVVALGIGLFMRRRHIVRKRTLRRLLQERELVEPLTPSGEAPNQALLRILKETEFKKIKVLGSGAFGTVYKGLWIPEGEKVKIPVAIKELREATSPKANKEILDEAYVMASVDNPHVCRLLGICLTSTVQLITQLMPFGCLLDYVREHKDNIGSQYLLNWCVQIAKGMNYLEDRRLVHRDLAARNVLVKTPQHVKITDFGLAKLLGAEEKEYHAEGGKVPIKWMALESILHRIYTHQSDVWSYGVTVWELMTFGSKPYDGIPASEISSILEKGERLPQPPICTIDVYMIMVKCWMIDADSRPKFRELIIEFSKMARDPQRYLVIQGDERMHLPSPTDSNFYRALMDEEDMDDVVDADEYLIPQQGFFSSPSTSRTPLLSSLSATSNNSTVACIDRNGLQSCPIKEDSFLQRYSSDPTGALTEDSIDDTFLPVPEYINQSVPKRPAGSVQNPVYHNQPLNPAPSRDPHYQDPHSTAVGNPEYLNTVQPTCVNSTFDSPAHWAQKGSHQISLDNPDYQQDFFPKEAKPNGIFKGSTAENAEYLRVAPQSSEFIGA
Chain of Torsin-1A-interacting protein 2 (Homo sapiens) (Q8NFQ8 whole entry, looked up): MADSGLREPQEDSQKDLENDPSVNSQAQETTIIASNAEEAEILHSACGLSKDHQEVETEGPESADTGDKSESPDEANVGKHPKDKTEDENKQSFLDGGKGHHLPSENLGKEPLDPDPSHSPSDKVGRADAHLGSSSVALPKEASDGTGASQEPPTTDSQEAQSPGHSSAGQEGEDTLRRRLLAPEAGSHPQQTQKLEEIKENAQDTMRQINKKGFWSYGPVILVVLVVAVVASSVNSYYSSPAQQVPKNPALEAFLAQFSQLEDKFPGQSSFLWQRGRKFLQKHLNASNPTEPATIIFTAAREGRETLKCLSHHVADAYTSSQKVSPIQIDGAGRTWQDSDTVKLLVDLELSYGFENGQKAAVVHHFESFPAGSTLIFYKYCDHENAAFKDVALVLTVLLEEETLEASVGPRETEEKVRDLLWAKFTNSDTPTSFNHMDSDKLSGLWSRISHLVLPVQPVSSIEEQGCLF

Structure (SMILES)	composite z-score [1]	z-score [2]	z-score [3]	z-score [4]	composite z-score [5]	z-score [6]	composite z-score [7]	composite z-score [8]	composite z-score [9]	composite z-score [10]	composite z-score [11]	composite z-score [12]	composite z-score [13]	z-score [14]	composite z-score [15]	composite z-score [16]	composite z-score [17]	composite z-score [18]	composite z-score [19]	composite z-score [20]
C=C[C@H](OC)[C@@H](O)c1ccc(O)c(F)c1	-1.12 and -0.749	-0.603 (inactive) and 0.106 (inactive)	-0.0898 (inactive) and -0.311 (inactive)	-1.17 (inactive) and -0.327 (inactive)	-0.93 and -0.808	-0.853 (inactive) and 0.238 (inactive)	-0.0992 and -0.215	-2.38 and -1.6	-1.42 and -1.23	-0.435 and -0.387	1.2 and -1.38	-0.48 and -0.349	0.7 and 0.65	-0.257 (inactive) and 0.0293 (inactive)	-1.35 and -1.61	-2.09 and -1.69	-2.36 and -1.75	-1.89 and -1.94	-2 and -1.4	-1.87 and -1.2
CCOC(=O)C[C@H]1[C@H](OC(=O)c2ccccc2-c2ccccc2)[C@@H](NC(=O)Cc2ccc(OC)cc2)c2cc(OCCCO)ccc2N1C(=O)Cc1ccc(OC)cc1	0.407 and -0.949	-0.0142 (inactive) and -0.0701 (inactive)	-0.572 (inactive) and 0.18 (inactive)	0.843 (inactive) and 0.39 (inactive)	1.46 and -0.199	2.39 (inactive) and -0.335 (inactive)	0.139 and -0.176	0.0766 and -0.182	0.784 and -0.204	0.0084 and -0.142	0.463 and -0.568	0.659 and -0.038	0.675 and 0.58	-1.05 (inactive) and -0.311 (inactive)	0.57 and -0.0746	0.348 and -0.607	-0.111 and -0.847	0.223 and -0.624	-0.215 and -0.331	0.29 and 0.764
COc1ccc(O[C@H]2C=C[C@@H](c3ccccc3)O[C@@H]2COC(=O)CCC(C)=NO[C@H](C)c2cn([C@H](CO)Cc3ccccc3)nn2)cc1	0.88 and 0.299	0.479 (inactive) and 0.555 (inactive)	0.52 (inactive) and 0.0557 (inactive)	0.616 (inactive) and 1.32 (inactive)	0.026 and 0.303	0.204 (inactive) and 0.524 (inactive)	-0.353 and -0.312	0.393 and 0.795	0.155 and 0.167	0.257 and -0.336	0.366 and 0.205	0.416 and -0.0879	-0.305 and -0.291	-0.643 (inactive) and -1.07 (inactive)	-0.0593 and 0.263	-0.018 and 0.173	0.188 and 0.353	0.73 and 0.397	1.12 and 1.39	0.164 and 0.485
C=CCN(Cc1ccccc1)C(=O)C(c1cccs1)N(C(=O)/C=C\C(=O)O)c1ccc(CCO)cc1 (stereo not given)	-0.0611 and -0.636	-0.0499 (inactive) and -0.0798 (inactive)	-0.0594 (inactive) and 0.33 (inactive)	-0.184 (inactive) and 0.0995 (inactive)	3.59 and 1.9	0.478 (inactive) and -0.0137 (inactive)	-0.0927 and -0.205	-2.05 and -1.63	-1.46 and -0.922	-0.239 and -0.321	-0.14 and -0.0434	-0.141 and -0.17	0.98 and 0.85	0.203 (inactive) and 0.258 (inactive)	-1.22 and -2.14	-1.23 and -1.61	-1.96 and -1.68	-1.91 and -1.88	-2.15 and -2.42	-1.76 and -3.2
Cc1ccc(S(=O)(=O)N[C@H]2COC(=O)[C@@H](Cc3ccccc3)NC(=O)[C@@H](C)COC(=O)CC=C[C@@H]2C)cc1	-0.0829 and 1.56	-0.248 (inactive) and -0.666 (inactive)	0.209 (inactive) and 0.195 (inactive)	-0.342 (inactive) and -0.348 (inactive)	-0.872 and 0.969	0.205 (inactive) and 0.134 (inactive)	-0.212 and -0.0726	0.3 and 0.541	-0.587 and 0.629	-0.0952 and -0.0661	-0.218 and 0.304	-0.483 and -0.332	-0.803 and -0.645	0.565 (inactive) and -0.0193 (inactive)	0.117 and 0.435	-0.0808 and -0.0049	0.513 and 0.282	0.87 and 0.533	0.871 and 0.895	0.657 and 0.0736
C[C@@H](ON=C1[C@H]2CCn3c(=O)n(-c4ccccc4)c(=O)n3[C@H]2[C@H](O)[C@@H]2O[C@H]12)c1cn([C@H](CO)Cc2ccccc2)nn1	0.587	-0.217 (inactive)	-0.165 (inactive)	0.0121 (inactive)	0.61	0.381 (inactive)	-0.282	0.557	0.668	-0.194	0.494	-0.173	-0.569	0.211 (inactive)	0.416	0.438	0.419	0.572	0.462	-0.0477
CON(C)C(=O)c1nnc2c3ccccc3n(S(=O)(=O)c3ccc(C)cc3)c2n1	-0.0043 and 1.58	-0.461 (inactive) and 0.111 (inactive)	-0.823 (inactive) and -1.05 (inactive)	0.171 (inactive) and -0.671 (inactive)	1.2 and 1.93	0.155 (inactive) and 0.517 (inactive)	-0.0944 and -0.229	0.423 and 0.772	0.233 and 1.04	-0.0238 and -0.171	0.478 and 0.658	-0.0748 and 0.249	-0.487 and -0.75	0.317 (inactive) and 0.807 (inactive)	0.638 and 0.746	0.67 and 1.25	0.484 and 0.58	0.476 and 1.02	0.614 and 0.551	0.454 and 0.688
COC(=O)[C@@]1(Cc2ccccc2)[C@H]2c3cc(C(=O)N(C)C)n(Cc4ccc(C)c(F)c4F)c3C[C@H]2CN1C(=O)c1ccccc1	-0.325 and 1.23	-0.542 (inactive) and -0.0959 (inactive)	-0.991 (inactive) and 1.01 (inactive)	-0.447 (inactive) and 1.48 (inactive)	3.44 and 3.67	-0.359 (inactive) and -0.543 (inactive)	0.378 and 0.513	-0.566 and 0.645	0.636 and 1.06	0.168 and 0.646	1.07 and 0.37	1.39 and 0.861	1.31 and 1.05	-2.38 (inactive) and -2.61 (inactive)	0.365 and 1.01	0.22 and 1.32	-0.542 and 0.652	-0.0958 and 1.42	-1.07 and 0.472	0.885 and 1.09
